PubChem BioAssay (NCATS)
Calls of active or inactive are those of the source. Calls follow the shape of the dose curve; as a rule, active = well fitted inhibition curve with a large enough effect; inconclusive = small, poorly fitted or top-dose-only effect; inactive = flat fitted curve, though single readings scatter.

Target: Phosphoglycerate kinase, glycosomal (Trypanosoma brucei brucei) (UniProt P07378)
Test: qHTS Validation Assay to Find Inhibitors of Phosphoglycerate Kinase (AID 504547);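 also: control wells lack PGK and mark full inhibition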
Conditions: enzymatic PGK inhibition, coupled luminescence read-out; series mostly up to 57.5 µM; activity, negative = inhibition: at the top concentration
Text: NIH Molecular Libraries Probe Production Network [MLPCN]
NIH Chemical Genomics Center [NCGC]
PI Name: Malcolm Walkinshaw, University of Edinburgh
Several species of the Trypanosomatidae family of parasitic protozoans cause a spectrum of diseases
throughout the tropical and subtropical world. Sleeping sickness, caused by two subspecies of Trypanosoma brucei, is endemic to areas of sub-Saharan Africa, while Chagas disease, a manifestation of Trypanosoma cruzi infection, is prevalent throughout Central and South America. In addition, many species of Leishmania are responsible for a range of cutaneous and visceral diseases, causing ulcers, destructive lesions and kalaazar, a lethal infection of the viscera. Collectively, these organisms infect 30 million people worldwide (~500 million live in endemic areas), and account for ~130,000 deaths annually. Given their debilitating and prevalent nature, trypanosomatid parasites impose a heavy medical, economic and social burden on entire populations, primarily in the developing world. The problem is further exacerbated by the fact that existing treatments have progressed little in the past 50 years, and current drugs show high toxicity and poor efficacy.
Blood-stream stages of T. brucei are entirely dependent on glycolysis as a source of ATP, and the tricarboxylic acid cycle and oxidative phosphorylation are both repressed. Glycolysis in axenically cultured T. cruzi, representing the intracellular pathogenic stage, is also essential for these parasites. […] Previous studies have shown that the glycolytic enzyme, phosphoglycerate kinase (PGK), is a viable target for drugs to kill these parasites.
NCGC Assay Protocol Summary:
Briefly, 3ul of substrate/PGK buffer (columns 1,2,5-48) are dispensed into Greiner white solid bottom 1536-well assay plates; columns 3-4 receive only TEA buffer as 0x PGK controls. Compounds are then transferred via Kalypsys pin tool equipped with 1536-pin array (10nl slotted pins, V&P Scientific, San Diego, CA). Following addition of compound, 1ul of GAPDH (100nM final concentration, all columns) is added to initiate the reaction (this upstream coupling enzyme is necessary for in-well production of PGK substrate, 1,3-bisphosphoglycerate (1,3-BPG), which is unstable and not commercially available). The plates are then incubated at room temperature for 60 minutes. Kinase-Glo Plus reagent is added (2ul) and plates incubated for 10 minutes, before being transferred to a ViewLux high-throughput CCD imager (PerkinElmer) wherein single end-point measurements of luminescence are acquired using a clear filter. All reagents are diluted in an assay buffer consisting of 100mM TEA (pH 7.6), 5mM MgCl2 and 0.01% Tween-20.

Phosphoglycerate kinase, glycosomal (Trypanosoma brucei brucei), sequence (P07378 whole entry, looked up): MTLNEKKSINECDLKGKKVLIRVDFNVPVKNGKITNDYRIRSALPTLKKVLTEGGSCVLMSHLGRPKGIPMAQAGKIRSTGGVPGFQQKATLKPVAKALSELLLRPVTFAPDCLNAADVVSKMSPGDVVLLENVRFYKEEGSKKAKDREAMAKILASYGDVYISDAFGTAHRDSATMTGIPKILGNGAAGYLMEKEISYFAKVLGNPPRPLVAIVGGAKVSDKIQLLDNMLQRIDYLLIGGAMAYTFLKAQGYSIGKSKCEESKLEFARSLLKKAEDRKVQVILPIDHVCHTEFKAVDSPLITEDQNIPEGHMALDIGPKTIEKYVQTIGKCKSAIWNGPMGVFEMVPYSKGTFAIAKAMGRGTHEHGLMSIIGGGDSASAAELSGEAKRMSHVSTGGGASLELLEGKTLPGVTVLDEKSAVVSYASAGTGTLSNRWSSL

Row | SMILES | activity, negative = inhibition
1 | N[C@@H](Cc1c[nH]c2ccc(O)cc12)C(=O)O | 4.75% (inactive)
2 | CCOC(=O)C(C)(C)Oc1ccc(Cl)cc1 | 5.98% (inactive)
3 | O=C(Nc1ccc([N+](=O)[O-])cc1Cl)c1cc(Cl)ccc1O | 11% (inactive)
4 | OCCN(CCO)c1nc(N2CCCCC2)c2nc(N(CCO)CCO)nc(N3CCCCC3)c2n1 | 8.66% (inactive)
5 | O=C(c1ccc(OCCN2CCCCC2)cc1)c1c(-c2ccc(O)cc2)sc2cc(O)ccc12 | 4.49% (inactive)
6 | CCC1(C)CC(=O)NC1=O (stereo not given) | 9.49% (inactive)
7 | CCc1cccc2c3c([nH]c12)C(CC)(CC(=O)O)OCC3 (stereo not given) | 0.769% (inactive)
8 | CC#C[C@]1(O)CC[C@H]2[C@@H]3CCC4=CC(=O)CCC4=C3[C@@H](c3ccc(N(C)C)cc3)C[C@@]21C | -1.58% (inactive)
9 | Cn1cnc2c1c(=O)[nH]c(=O)n2C | 7.33% (inactive)
10 | CCCCc1oc2ccccc2c1C(=O)c1cc(I)c(OCCN(CC)CC)c(I)c1 | 4.48% (inactive)
11 | CN1CCC(=C2c3ccccc3C=Cc3ccccc32)CC1 | -3.72% (inactive)
12 | COc1cc2nc(N3CCN(C(=O)c4ccco4)CC3)nc(N)c2cc1OC | 5.92% (inactive)
13 | O=C1Cc2cc(CCN3CCN(c4nsc5ccccc45)CC3)c(Cl)cc2N1 | 5.32% (inactive)
14 | CN1CCN(C2=Nc3cc(Cl)ccc3Nc3ccccc32)CC1 | 12.2% (inactive)
15 | CCN1CCCC1CNC(=O)c1cc(S(=O)(=O)CC)c(N)cc1OC (stereo not given) | 1.98% (inactive)
16 | CC(CCc1ccc(O)cc1)NCCc1ccc(O)c(O)c1 (stereo not given) | 7.55% (inactive)
17 | CC(C)Cc1ccc(C(C)C(=O)O)cc1 (stereo not given) | 4.79% (inactive)
18 | COc1ccc2c(c1)c(CC(=O)O)c(C)n2C(=O)c1ccc(Cl)cc1 | 10.2% (inactive)
19 | COc1ccccc1N1CCN(CC(O)COc2cccc3ccccc23)CC1 (stereo not given) | 3.78% (inactive)
20 | CC1COc2c(N3CCN(C)CC3)c(F)cc3c(=O)c(C(=O)O)cn1c23 (stereo not given) | 3.28% (inactive)

Row | SMILES | activity, negative = inhibition
21 | Cc1cn([C@H]2C[C@H](N=[N+]=[N-])[C@@H](CO)O2)c(=O)[nH]c1=O | 4.59% (inactive)
22 | CN(C)CCOC(c1ccccc1)c1ccccc1 | 15.1% (inactive)
23 | CN(C)c1nc(N(C)C)nc(N(C)C)n1 | 4.96% (inactive)
24 | CC12CC3CC(C)(C1)CC(N)(C3)C2 | 3.88% (inactive)
25 | O=C(c1ccc(F)cc1)C1CCN(CCn2c(=O)[nH]c3ccccc3c2=O)CC1 | 15.4% (inactive)
26 | Cc1ccccc1N1C(=O)c2cc(S(N)(=O)=O)c(Cl)cc2NC1C (stereo not given) | 8.23% (inactive)
27 | CN1CCN(CCCN2c3ccccc3Sc3ccc(Cl)cc32)CC1 | 5.08% (inactive)
28 | O=C(C1CCCCC1)N1CC(=O)N2CCc3ccccc3C2C1 (stereo not given) | 12.4% (inactive)
29 | O=C(CCCN1CCC(O)(c2ccc(Cl)cc2)CC1)c1ccc(F)cc1 | -2.93% (inactive)
30 | NCCCCCC(=O)O | -2.45% (inactive)
31 | Nc1nc2c(ncn2COC(CO)CO)c(=O)[nH]1 | 6.77% (inactive)
32 | Clc1ccc2c(c1)C(N1CCNCC1)=Nc1ccccc1O2 | 8.55% (inactive)
33 | Cc1cc(C(C)(C)C)c(O)c(C)c1CC1=NCCN1 | 5% (inactive)
34 | CN(C)C(=O)C(CCN1CCC(O)(c2ccc(Cl)cc2)CC1)(c1ccccc1)c1ccccc1 | 6.07% (inactive)
35 | CN(C)CCCN1c2ccccc2CCc2ccc(Cl)cc21 | 1.57% (inactive)
36 | COc1cc2nc(N(C)CCCNC(=O)C3CCCO3)nc(N)c2cc1OC (stereo not given) | 1.57% (inactive)
37 | CN(Cc1cnc2nc(N)nc(N)c2n1)c1ccc(C(=O)N[C@@H](CCC(=O)O)C(=O)O)cc1 | -25.3% (inactive)
38 | O=C1N(c2ccccc2)c2ccccc2C1(Cc1ccncc1)Cc1ccncc1 | 5.79% (inactive)
39 | CC(COc1ccccc1)N(CCCl)Cc1ccccc1 (stereo not given) | 4.96% (inactive)
40 | CC(C)(Oc1ccc(C2CC2(Cl)Cl)cc1)C(=O)O (stereo not given) | 25% (inactive)
